# Measured values as given in PubChem BioAssay AID504326 (The Scripps Research Institute Molecular Screening Center, 2011).
# The whole screen tested about 340,000 compounds, of which about 990 (0.29%) were called active. The sample holds actives, similar compounds and a random draw of the others, so the mix is not that of the screen. A number with no mark means an inactive call. Rule as the data show it: active = activation above about 18%; inactive = the rest.
# Target: Mu-type opioid receptor (Homo sapiens) + Delta-type opioid receptor (Homo sapiens) (UniProt P35372+P41143)
# Assay: agonists of OPRM1-OPRD1 heterodimerization, primary screen, cell-based, luminescence (AID 504326);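 also: 0% = vehicle-treated cells and 100% = reference agonist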
# Details: cells, at 9.3 µM, stronger effect = higher value
# Mu-type opioid receptor (Homo sapiens) + Delta-type opioid receptor (Homo sapiens), sequence (P35372 whole entry, looked up): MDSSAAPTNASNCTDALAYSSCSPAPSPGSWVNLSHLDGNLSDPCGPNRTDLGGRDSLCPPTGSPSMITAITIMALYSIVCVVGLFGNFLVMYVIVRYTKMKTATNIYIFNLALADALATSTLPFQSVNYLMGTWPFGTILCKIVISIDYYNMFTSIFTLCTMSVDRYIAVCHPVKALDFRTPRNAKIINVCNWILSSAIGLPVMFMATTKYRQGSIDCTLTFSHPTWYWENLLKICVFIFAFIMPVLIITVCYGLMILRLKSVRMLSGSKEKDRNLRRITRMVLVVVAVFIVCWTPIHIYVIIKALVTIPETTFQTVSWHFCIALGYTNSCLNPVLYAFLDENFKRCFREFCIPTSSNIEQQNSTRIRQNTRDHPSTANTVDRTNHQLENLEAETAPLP
# Mu-type opioid receptor (Homo sapiens) + Delta-type opioid receptor (Homo sapiens), sequence (P41143 whole entry, looked up): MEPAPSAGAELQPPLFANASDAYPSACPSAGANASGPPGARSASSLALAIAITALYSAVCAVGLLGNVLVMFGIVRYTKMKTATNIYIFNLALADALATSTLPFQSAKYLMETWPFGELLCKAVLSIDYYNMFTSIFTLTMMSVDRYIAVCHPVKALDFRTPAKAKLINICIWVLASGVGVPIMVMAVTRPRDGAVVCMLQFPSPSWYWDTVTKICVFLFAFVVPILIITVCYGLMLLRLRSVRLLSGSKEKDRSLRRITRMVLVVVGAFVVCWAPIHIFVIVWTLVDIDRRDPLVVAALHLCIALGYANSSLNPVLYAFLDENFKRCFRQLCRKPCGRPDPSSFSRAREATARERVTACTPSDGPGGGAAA
row,SMILES,activation
1,O=C(c1cccc([N+](=O)[O-])c1)N1CCN(Cc2ccccc2)CC1,-2.62%
2,O=C(NCc1ccccc1)c1onc(CSc2ccncc2)c1C(=O)NCc1ccccc1,-1.19%
3,CNC(=O)NC(=O)C(C)N1CCN(C/C=C/c2ccccc2)CC1 (stereo not given),0.24%
4,CSc1sc(C)cc1C1C(C#N)=C(N)N(c2cccnc2)C2=C1C(=O)CCC2 (stereo not given),-1.23%
5,CCCOc1ccc(C(=O)C(CCC(CNCC)C(=O)c2ccc(OCCC)cc2)CNCC)cc1 (stereo not given),11.1%
6,CCC(C)(C)C1CCC(=NNC(=O)c2ccc(Br)o2)CC1 (stereo not given),-0.98%
7,CCOC(=O)c1c(C)[nH]c2c1-c1ccccc1C(=O)C2=O,22.6% (active)
8,COc1ccc(OC)c(CN2CCN(C(=O)CNC(=O)c3cc(C)cc(C)c3)CC2)c1,-5.2%
9,Cc1ccc2nc(-c3ccncc3)cc(C(=O)Nc3ccc(OC(F)F)cc3)c2c1,8.59%
10,OCC1(Cc2ccccc2)CCN(Cc2cc3ccccc3o2)CC1,0.65%
11,CC(=O)c1ccc(NC(=O)C(C)NCc2ccc(Cl)cc2)cc1 (stereo not given),-0.65%
12,O=C(N1CCOCC1)N(Cc1ccccc1)c1ccccn1,-1.92%
13,CCOC(=O)C1=C(C)c2ccccc2OC1(C)C(=O)OCC (stereo not given),-0.33%
14,CCOc1ccc(NC(=O)C2CC(=O)N=C(N)S2)cc1 (stereo not given),-2.05%
15,O=C(CC(NC(=O)c1ccccc1)c1ccccc1)Nc1ccc(F)c(F)c1 (stereo not given),1.24%
16,COc1cc(C(=O)N(Cc2ccc(N(C)C)cc2)C2CCS(=O)(=O)C2)cc(OC)c1OC (stereo not given),-1.82%
17,CCCC(=O)NC(C)C(c1cccs1)N1CCN(c2ccccc2)CC1 (stereo not given),25.9% (active)
18,Cc1cc2c(cc1C)N(Cc1ccccc1)C1=NCCCN12,-3.79%
19,NS(=O)(=O)c1ccc(CCNc2nc(C(F)(F)F)nc3ccccc23)cc1,-1.85%
20,CCS(=O)(=O)c1ccc(O)c(NC(=O)COc2ccc(Cl)cc2)c1,-5.16%
21,CCc1nc2ccccc2c(C(=O)OC2CCCCC2=O)c1C (stereo not given),-2.96%
22,COc1ccc(C(CNC(=O)c2ccc(S(=O)(=O)Nc3ccccc3F)cc2)N(C)C)cc1 (stereo not given),-3.41%
23,C=CCOc1c2ccc(C(=O)N(CC)c3ccc(OC)cc3)cc2nn1C,0.36%

row,SMILES,activation
1,Cc1ccc(CNC(=O)[C@@H](NC(=O)Cc2ccccc2)C(C)C)cc1,2.39%
2,O=C(CSc1nc2ccccc2[nH]1)N/N=C/C=C\c1ccccc1[N+](=O)[O-],-1.78%
3,Cc1cc(NC(=O)c2cc3ccccc3o2)no1,-2.3%
4,Clc1ccc(COn2c(-c3ccc(Cl)cc3Cl)nc3ncccc32)cc1,55.9% (active)
5,Cc1ccc(CN(C(=O)c2sc3ccccc3c2Cl)C2CCS(=O)(=O)C2)cc1 (stereo not given),26.2% (active)
6,COc1cccc(NC(C)=[N+](C)CCNS(=O)(=O)c2ccc(Cl)cc2)c1,-2.81%
7,COc1cccc(/C=N/Nc2ccc(S(=O)(=O)Nc3ccccc3C(=O)O)cc2[N+](=O)[O-])c1O,-1.24%
8,Cc1ccc(S(=O)(=O)N(CC(=O)Nc2cccnc2)c2ccc(Br)cc2)cc1,24.9% (active)
9,COc1ccc(/C=C/C(=O)Nc2ccc(C34CC5CC(CC(O)(C5)C3)C4)cc2)cc1OC,3.53%
10,Cc1cc(C)cc(C(=O)N(CCc2ccccc2)C2=CC3CCC(C2)N3C)c1 (stereo not given),104% (active)
11,N#CC(C(=O)c1ccc(S(=O)(=O)N2CCCCCC2)cc1)c1nc2ccccc2[nH]1 (stereo not given),24.1% (active)
12,Cn1cccc1/C=N/NC(=O)c1ccc(OC(F)(F)C(F)F)cc1,-1.62%
13,Cc1ccc(S(=O)(=O)NC(C)C(=O)Nc2ccccc2C(=O)N2CCCC2)cc1 (stereo not given),2.72%
14,COc1cc2c(cc1OC)CC1(CCCCC1)N=C2,-3.02%
15,c1ccc(-c2ccccc2OCCN2CCCCC2)cc1,-3.6%
16,CN(C)C(CNC(=O)Cc1ccc([N+](=O)[O-])cc1)c1ccccc1 (stereo not given),67.1% (active)
17,COc1cc(C(=O)OC(C)C(=O)NCC2CCCCC2)cc(NC(=O)c2ccco2)c1OC (stereo not given),26.7% (active)
18,CC(Sc1nnc(CNC(=O)c2ccccc2F)n1C)C(=O)Nc1nccs1 (stereo not given),-0.21%
19,CN(CC(=O)NCCc1ccccc1)S(=O)(=O)c1cnc[nH]1,-1.45%
20,CCNC(=S)N1CCN(c2ncccn2)CC1,-2.13%
21,COc1ccccc1C(=O)COC(=O)COc1ccc(C#N)cc1,-3.44%
22,Cc1ccc(S(=O)(=O)NC(C(=O)N2CCOCCOCCOCCOCC2)c2ccccc2)cc1 (stereo not given),-1.61%
23,CC(=O)CSc1nc(CCc2ccccc2)c(C#N)c(=O)[nH]1,-2.33%

row,SMILES,activation
1,CN(C)C(CNC(=O)c1ccc(S(=O)(=O)NCc2ccco2)cc1)c1ccccc1 (stereo not given),20.7% (active)
2,CC(C)Cc1nnc(NC(=O)CN2C(=O)NC3(CCCCC3)C2=O)s1,-1.6%
3,O=C(CNC(=O)c1ccccc1F)c1ccc(Br)cc1,-3.5%
4,CCCC1(C(=O)OC)NC(c2ccco2)C2C(=O)N(C)C(=O)C21 (stereo not given),-1.73%
5,Clc1ccc(-c2cc(-c3ccccn3)on2)c(Cl)c1,-0.72%
6,COc1ccc(N2C(=O)c3ccccc3NC2c2ccc(OC)c(CN3CCOCC3)c2)cc1 (stereo not given),-3.57%
7,CCOc1ccccc1-c1nc(CN2CCC(C(=O)N3CCOCC3)CC2)c(C)o1,-0.49%
8,CN(C)C(CNC(=O)c1cc2ccccc2o1)c1ccccc1 (stereo not given),197% (active)
9,COC(=O)C1=C(C)N(C)C(=S)NC1c1cc(OC)ccc1OC (stereo not given),1.16%
10,O=C(CC(=O)N/N=C\c1cccc(Cl)c1Cl)NCc1ccccc1,1.01%
11,COc1cccc(/C=N/Nc2cc(C)nc(-c3ccccc3O)n2)c1O,35.6% (active)
12,CCc1ccc(C(CNc2nc(C(F)(F)F)nc3ccccc23)N(C)C)cc1 (stereo not given),81.6% (active)
13,CN1CCN(NC(=O)Nc2ccc(Br)cc2)CC1,-3.59%
14,CC(C)(C)c1nnc2sc(SCC(O)=C(C#N)c3nc4ccccc4[nH]3)nn2c1=O,-3.45%
15,O=C(NCc1cn2ccsc2n1)Nc1cccc(Cl)c1,-4.06%
16,CC(C)(C)C(=O)NC(NC(=S)Nc1ccc(S(N)(=O)=O)cc1)C(Cl)(Cl)Cl (stereo not given),0.71%
17,O=C(Cc1ccc(S(=O)(=O)N2CCOCC2)s1)N1CCN(c2ccc(C(F)(F)F)cc2[N+](=O)[O-])CC1,-0.92%
18,O=C(N[C@@H](Cc1ccccc1)C(=O)OCc1ccccc1)c1nc[nH]c1C(=O)NC1CCNCC1,-2.25%
19,CCSC1=C(C#N)C(=O)n2c1cc1c2CCCC1,-1.61%
20,COc1ccccc1C(CNC(=O)c1ccc(C)c(S(=O)(=O)N2CCCCC2)c1)N(C)C (stereo not given),33.2% (active)
21,COc1ccc(-n2nnnc2CNC(=O)c2ccc3ccccc3c2)cc1,-0.36%
22,COc1cccc(CC2(CO)CCCN(Cc3nc(-c4cccs4)oc3C)C2)c1 (stereo not given),0.45%
23,COc1ccc(SC[C@H](Cc2ccccc2)N2CCN(CCc3ccccc3)CCC2=O)cc1,26.4% (active)

row,SMILES,activation
1,O=C(CSc1nnc(CN2CCCC2)n1-c1ccc(F)cc1)c1ccc2c(c1)OCO2,-2.96%
2,COCCCNc1nc2c(-c3cccc(C)c3)nnn2c2ccc(Cl)cc12,41.8% (active)
3,O=C(Nc1ccc(OC(F)(F)F)cc1)c1ccc2c(c1)no[n+]2[O-],22% (active)
4,CC(c1ccccn1)N(C)C(=O)c1ccc2nc(Cc3cccc(Cl)c3)oc2c1 (stereo not given),-0.53%
5,COCCN(C(=O)CCC(=O)Nc1nccs1)C(C(=O)NCCC(C)C)c1ccc(F)cc1 (stereo not given),-1.57%
6,CCOc1ccc(OCC)c(-c2c(=O)n(OCc3ccc(Cl)cc3)c3ccccc3[n+]2[O-])c1,-0.14%
7,CCOc1ccc(C(=O)Nc2ccc(S(=O)(=O)NCC3CCCO3)cc2)cc1OCC (stereo not given),-4.05%
8,C/C=C/C=C/C(=O)O,-2.37%
9,CCOC(=O)C1=C(O)/C(=C/c2ccc(OCC(=O)Nc3ccc(C)cc3)cc2)N=C1C,40.8% (active)
10,CSc1n[nH]c(=S)n1N,-1.24%
11,CC(C)(C)NS(=O)(=O)c1ccc(NC(=O)C2CCCO2)cc1 (stereo not given),0.39%
12,COCCN(CCOC)S(=O)(=O)c1ccc(/C(O)=C(\C#N)c2nc3ccccc3[nH]2)cc1,-0.63%
13,O=C1N/C(=C/c2cccs2)C(=O)N1Cc1ccc(F)cc1,18.9% (active)
14,CC(NC(=O)Nc1ccccc1)C(c1cccs1)N1CCN(c2ccccc2)CC1 (stereo not given),-1.69%
15,Cc1ccc(C)c(N(CC(=O)NCc2ccco2)C(=O)CCC(=O)Nc2ccccn2)c1,-3.72%
16,O=C1c2cccc3c([N+](=O)[O-])ccc(c23)C(=O)N1CC1CCCO1 (stereo not given),2.93%
17,O=C(CC(c1ccccc1)c1ccccc1)NCC(O)c1ccc([N+](=O)[O-])cc1 (stereo not given),2.4%
18,Clc1ccc(C2[C@H]3CN(CC4CCCCC4)[C@H](c4ccccc4)C34CC2(c2cccnc2)C4)cn1 (stereo not given in full),-1.67%
19,COc1ccc(NC(=O)CN(C)C(=O)c2ccc(COc3ccccc3)o2)cc1,-1.92%
20,CC(=O)NC(NC(=S)Nc1c(C)n(C)n(-c2ccccc2)c1=O)C(Cl)(Cl)Cl (stereo not given),-0.74%
21,COc1ccc2c(CC(=O)NNC(=O)c3ccccc3F)coc2c1,-0.31%
